Values joined by “and” are separate entries in the source; they are usually repeats but may differ in a detail not shown here. Equal entries are not always repeated. Inconclusive results are not listed. Values without a mark were called inactive. Active and inactive are the calls of the source. Calls follow the shape of the dose curve; as a rule, active = well fitted curve in the direction sought with a large enough effect; inconclusive = small, poorly fitted or top-dose-only effect, or another doubt; inactive = no such curve, though single readings can be large; an effect the other way counts as inactive or inconclusive.

In assay [1] the target is Cellular tumor antigen p53 (Homo sapiens) (UniProt P04637). Put plainly: Primary qHTS for small molecule compounds that upregulate eGFP-tagged delta133p53alpha (in N-terminal) cells. (AID 2060322). Also: nearly all actives have a fitted effect of over 75% in size. Also: potency is read from the fitted curve at half-maximal effect.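 As to activation: cells pre-induced with doxycycline then dosed without doxycycline; series mostly up to about 56 µM; 0% = DMSO vehicle and 100% = reference activator.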 The settings on record: NCI-H358 eGFP-delta133p53alpha fluorescence, 24 h; activation: stronger effect = higher value. In outline:
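NCI-H358 cells pre-induced 24 h with 10 ng/ml doxycycline for eGFP-delta133p53alpha, plated dox-free and exposed 24 h at 37C to titrated compounds. Fixed, Hoechst-stained; gated GFP peak intensity by laser scanning cytometry, normalized to DMSO (0%) and 57.5 uM 5-azacytidine (100%).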
(In general: Quantitative high-throughput screening tests each substance at several concentrations.)

Assay [2] deals with Retinaldehyde dehydrogenase 3 (Homo sapiens) (UniProt P47895). The experiment in a line: qHTS for Inhibitors of the Aldehyde Dehydrogenase Family (ALDH1A3) Validation screen (AID 2061312). Also: nearly all actives have a fitted effect of over 45% in size. Also: potency is read from the fitted curve at half-maximal effect.
The target is the same in assay [3]. Put plainly: qHTS for Inhibitors of the Aldehyde Dehydrogenase Family (ALDH1A3) Primary screen (AID 2061315). Also: potency is read from the fitted curve at half-maximal effect.
Assay [4] shares this target. Put plainly: qHTS for Inhibitors of the Aldehyde Dehydrogenase Family (ALDH1A3) Confirmatory screens (AID 2061311). Also: potency is read from the fitted curve at half-maximal effect; nearly all actives have a fitted effect of over 60% in size.
Assay [5] has as its target Aldehyde dehydrogenase 1A1 (Homo sapiens) (UniProt P00352). Put plainly: qHTS for Inhibitors of the Aldehyde Dehydrogenase Family (ALDH1A1) Confirmatory screens (AID 2061316). Also: nearly all actives have a fitted effect of over 65% in size. Also: potency is read from the fitted curve at half-maximal effect.
Assay [6] addresses Aldehyde dehydrogenase, mitochondrial (Homo sapiens) (UniProt P05091). The experiment in a line: qHTS for Inhibitors of the Aldehyde Dehydrogenase Family (ALDH2) Primary screen (AID 2061308).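 Also: plate controls were vehicle for no effect and reference inhibitor for full effect; nearly all actives have a fitted effect of over 55% in size.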
The nature of assay [7]: BET inhibitor-based combinations targeting novel dependencies in MECOM-rearranged (r) AML: MV-4-11 cell line (AID 2202233). Also: potency is read from the fitted curve at half-maximal effect; nearly all actives have a fitted effect of over 45% in size. In outline:
(§1)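 Cells at 500/well were exposed for 48 hr to MIPE v5.0 drugs as 11-point dose curves. Viability was read by CellTiter-Glo luminescence and normalized to DMSO and empty-well controls. Activity was expressed as AUC and per-cell-line Z-AUC.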

A short description of assay [8]: BET inhibitor-based combinations targeting novel dependencies in MECOM-rearranged (r) AML: HNT-34 cell line (AID 2202234). Also: nearly all actives have a fitted effect of over 35% in size. Also: potency is read from the fitted curve at half-maximal effect. In outline: as §1
A short description of assay [9]: BET inhibitor-based combinations targeting novel dependencies in MECOM-rearranged (r) AML: OCI-AML3 cell line (AID 2202232). Also: nearly all actives have a fitted effect of over 35% in size. Also: potency is read from the fitted curve at half-maximal effect. The settings on record: Potency: OCI-AML3 viability. Put shortly:
(§2)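 AML cell lines seeded at 500 cells/well, treated with 11-point dose curves for 48 h. Viability by CellTiter-Glo luminescence, normalised to DMSO and empty wells; activity expressed as AUC and per-cell-line Z-transformed AUC.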

Assay [10] is described as follows: BET inhibitor-based combinations targeting novel dependencies in MECOM-rearranged (r) AML: UCSD-AML1 cell line (AID 2202235). Also: nearly all actives have a fitted effect of over 40% in size. Also: potency is read from the fitted curve at half-maximal effect. Put shortly:
as §1

Assay [11] in a line: BET inhibitor-based combinations targeting novel dependencies in MECOM-rearranged (r) AML: SET-2 cell line (AID 2202231). Also: nearly all actives have a fitted effect of over 35% in size. Also: potency is read from the fitted curve at half-maximal effect.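 As to viability: plate controls were DMSO treated cells for no effect and wells without cells for full effect.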 The settings on record: SET-2 AML cells viability, CellTiter-Glo luminescence, 48 h; viability: stronger effect = lower value, concentration not given here. In outline:
as §2

Assay [12] in a line: BET inhibitor-based combinations targeting novel dependencies in MECOM-rearranged (r) AML: AML-191 cell line (AID 2202236; also: nearly all actives have a fitted effect of over 35% in size; also: potency is read from the fitted curve at half-maximal effect). In outline:
as §2

Assay [13] can be described thus: BET inhibitor-based combinations targeting novel dependencies in MECOM-rearranged (r) AML: AML-194 cell line (AID 2202237; also: nearly all actives have a fitted effect of over 40% in size; also: potency is read from the fitted curve at half-maximal effect). Put shortly:
as §2

Cellular tumor antigen p53 (Homo sapiens), sequence (P04637 whole entry, looked up): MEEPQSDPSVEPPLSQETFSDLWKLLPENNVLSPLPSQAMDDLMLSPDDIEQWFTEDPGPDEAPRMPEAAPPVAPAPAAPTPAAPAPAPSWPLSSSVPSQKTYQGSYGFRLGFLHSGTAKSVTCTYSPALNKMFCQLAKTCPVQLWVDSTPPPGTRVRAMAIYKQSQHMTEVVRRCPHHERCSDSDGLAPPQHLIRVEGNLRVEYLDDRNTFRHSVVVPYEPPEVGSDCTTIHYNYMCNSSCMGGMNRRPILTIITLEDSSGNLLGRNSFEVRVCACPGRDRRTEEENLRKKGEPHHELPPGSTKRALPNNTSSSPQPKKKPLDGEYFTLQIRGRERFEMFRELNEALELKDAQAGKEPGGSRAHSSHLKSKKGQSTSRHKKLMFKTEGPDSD

With `COc1ccc2cc(C(C)C(=O)Oc3ccc(C(N)=S)cc3)ccc2c1` (stereo not given), the activation in assay [1] was -3.34%. Besides, the Potency entry in assay [2] and in assay [3] was “inactive” throughout.

With `C=CC(=O)N1CC(N2CCN(C(=O)CNc3cc(C4CC4)c(Cl)cc3O)CC2)C1`, the activation in [1] is 10%. Further, the Potency in assay [4] was 4 µM (active); in [2], 10 µM (active); in assay [3] it was 2.51 µM (active); in assay [5] it was 22.5 µM (active).

In the case of `Cn1nc(-c2ccc(C(F)(F)F)cc2)nc2c(=O)n(C)c(=O)nc1-2`, the Potency in assay [1] was 4.78 µM (active); in assay [2], 2.51 µM (active).

For `Cc1cc(O)cc(Oc2cc(C)c(C(=O)O)c(O)c2)c1`, the activation in [1] was -7.63%. In addition, the Potency was 22.5 µM (active) in assay [4] and 17.9 µM (active) in assay [5].

Take `COc1ccccc1C(=O)Nc1cc2c(cc1N1CCCC1)n(C)c(=O)n2C`: in assay [1], the activation is -44.7%. The Potency result in assay [6] was “inactive”. Besides, the figures for the Potency in assay [7] and in [8] were 16.6 µM (active) and 26.3 µM (active), respectively.

Consider `c1ccc(C(NCc2cccnc2)(c2ccccc2)c2ccccc2)cc1`, for which the activation in assay [1] was -2.89%. In assay [2], the Potency entry was “inactive”.

For the compound `Cc1c(CN2CCN(S(C)(=O)=O)CC2)sc2c(N3CCOCC3)nc(-c3cnc(N)nc3)nc12`, the activation in assay [1] was -10.7%. Moreover, the Potency result in assay [6] was “inactive”. In addition, the Potency is 0.59 µM (active) in assay [9], 1.32 µM (active) in assay [7], 1.66 µM (active) in assay [8] and 0.186 µM (active) in [10].

For the compound `CCCCc1nc2cc(/C=C/C(=O)NO)ccc2n1CCN(CC)CC`, the Potency in assay [1] was 27.3 µM (active); in assay [11], 0.662 µM (active); in assay [9], 0.833 µM (active); in [7] it was 0.332 µM (active); in assay [8], 0.833 µM (active); in assay [10] it was 0.833 µM (active). The Potency in assay [12] is 0.833 µM (active); in assay [13] it was 1.18 µM (active). In addition, the Potency result in assay [6] was “inactive”.

As a reminder, the viability is a read-out of living cells in per cent, often relative to untreated cells. Regarding `COc1cc2c(cc1OCCCN1CCCC1)N=C(N)C21CCC1`, in assay [1], the activation is 5.59%. The Potency entry in [6], in assay [9], in assay [8], in assay [10] and in assay [13] was “inactive” throughout. The viability in assay [11] is 106%.

Turning to `COc1cc(N2CCN(C(C)=O)CC2)ccc1Nc1ncc(Cl)c(Nc2ccc(N3CCN(C(C)=O)CC3)cc2OC)n1`, the activation in [1] was -5.36%. For the same compound, the Potency entry in [6] is “inactive”. Also, the Potency is 0.934 µM (active) in assay [7], 6.61 µM (active) in assay [8] and 4.17 µM (active) in [10].

On to `CN(C)Cc1c(C(=O)NCCOc2ccc(C(=O)NO)cc2)oc2ccccc12`, for which the Potency in assay [1] is 21.7 µM (active); in [11] it was 0.662 µM (active); in [9], 0.59 µM (active); in [7] it was 0.263 µM (active); in [8], 0.934 µM (active); in [10], 0.662 µM (active). Moreover, the Potency in assay [12] was 0.742 µM (active); in assay [13] it was 0.934 µM (active). The Potency entry in assay [6] was “inactive”.

Turning to `C/C=C/C=C/C(CC(=O)O)Nc1ccc(C=O)cc1` (stereo not given), the activation in [1] is -13.7%. In addition, the Potency in [4] was 12.7 µM (active); in assay [5], 2.01 µM (active). The Potency entry in assay [3] was “inactive”.

For `NC1(c2ccc(-c3nc4ccn5c(=O)[nH]nc5c4cc3-c3ccccc3)cc2)CCC1`, in [1], the activation is 26.3% and 14.1% and 3.82%. In addition, the Potency result in [6] was “inactive”. Also, the Potency is 20.9 µM (active) in assay [11]; 13.2 µM (active) in assay [7]; 7.42 µM (active) in assay [8]; 14.8 µM (active) in [10]; 18.6 µM (active) in [12]; 18.6 µM (active) in [13].

Turning to `CCOc1cc(N2CCC(O)CC2)ccc1Nc1ncc2c(n1)N(C1CCCC1)CCC(=O)N2C`, the activation in [1] was 4.33%. Besides, in assay [4], the Potency was 20.1 µM (active). The Potency entry in assay [5] was “inactive”.

Regarding `Clc1ccc(Cn2c(Cc3ccccc3)nc3ccccc32)cc1`, the activation in assay [1] is -5.25%. Besides, the Potency entry in assay [2] and in assay [3] was “inactive” each time.

On to `C=CC(=O)Nc1cccc(Nc2nc(Nc3ccc(NC4CN(CCF)C4)cc3OC)ncc2C(F)(F)F)c1`, for which the Potency in [1] was 7.57 µM (active); in [11], 18.6 µM (active); in [9] it was 16.6 µM (active); in assay [7], 2.63 µM (active); in assay [8] it was 3.32 µM (active); in assay [10], 9.34 µM (active). The Potency in [12] and in [13] was 13.2 µM (active) in each case. Moreover, the Potency result in assay [6] was “inactive”.

In the case of `O=C(/C=C/C=C/c1ccc2c(c1)OCO2)N1CCCCC1`, the activation in assay [1] is -7.63%. Besides, the Potency result in assay [6], in assay [8], in assay [10] and in [12] was “inactive” each time. For the same compound, in [11], the viability is 96.4%. Moreover, the Potency in assay [9] is 18.6 µM (active).

On to `COCCCNCC1COc2ccccc2O1` (stereo not given), for which the activation in [1] was -6.68%. Further, the Potency result in assay [3] was “inactive”.

Consider `CC(C)=C/C=C\[C@H](C)[C@H]1CC[C@]2(C)C[C@@H]3C(C)=CC(=O)C3/C(CO)=C\C[C@@H]12` (stereo not given in full), for which the activation in assay [1] is -9.92%. For the same compound, the Potency result in [3] was “inactive”.

As for `C/C=C/CCC1Cc2cc(O)c(CCCC)c(O)c2C(=O)O1` (stereo not given), in [1], the activation is -16%. For the same compound, the Potency result in [3] was “inactive”.

For the origin of these results see PubChem BioAssay (NCATS).
